# Laboratory results reported in ChEMBL document CHEMBL1201862, “PubChem BioAssay data set” (2004).
# The whole screen tested about 400,000 compounds, of which about 1,900 (0.47%) were called active. Inconclusive results (about 14%) are left out. The rule behind the calls is not given here. Shown is part of a subset that was picked to be rich in actives.
# Biological target: Ataxin-2 (Homo sapiens) (UniProt Q99700)
# Test: qHTS for Inhibitors of ATXN expression.
# Format: functional
# Sequence of Ataxin-2 (Homo sapiens) (Q99700 whole entry): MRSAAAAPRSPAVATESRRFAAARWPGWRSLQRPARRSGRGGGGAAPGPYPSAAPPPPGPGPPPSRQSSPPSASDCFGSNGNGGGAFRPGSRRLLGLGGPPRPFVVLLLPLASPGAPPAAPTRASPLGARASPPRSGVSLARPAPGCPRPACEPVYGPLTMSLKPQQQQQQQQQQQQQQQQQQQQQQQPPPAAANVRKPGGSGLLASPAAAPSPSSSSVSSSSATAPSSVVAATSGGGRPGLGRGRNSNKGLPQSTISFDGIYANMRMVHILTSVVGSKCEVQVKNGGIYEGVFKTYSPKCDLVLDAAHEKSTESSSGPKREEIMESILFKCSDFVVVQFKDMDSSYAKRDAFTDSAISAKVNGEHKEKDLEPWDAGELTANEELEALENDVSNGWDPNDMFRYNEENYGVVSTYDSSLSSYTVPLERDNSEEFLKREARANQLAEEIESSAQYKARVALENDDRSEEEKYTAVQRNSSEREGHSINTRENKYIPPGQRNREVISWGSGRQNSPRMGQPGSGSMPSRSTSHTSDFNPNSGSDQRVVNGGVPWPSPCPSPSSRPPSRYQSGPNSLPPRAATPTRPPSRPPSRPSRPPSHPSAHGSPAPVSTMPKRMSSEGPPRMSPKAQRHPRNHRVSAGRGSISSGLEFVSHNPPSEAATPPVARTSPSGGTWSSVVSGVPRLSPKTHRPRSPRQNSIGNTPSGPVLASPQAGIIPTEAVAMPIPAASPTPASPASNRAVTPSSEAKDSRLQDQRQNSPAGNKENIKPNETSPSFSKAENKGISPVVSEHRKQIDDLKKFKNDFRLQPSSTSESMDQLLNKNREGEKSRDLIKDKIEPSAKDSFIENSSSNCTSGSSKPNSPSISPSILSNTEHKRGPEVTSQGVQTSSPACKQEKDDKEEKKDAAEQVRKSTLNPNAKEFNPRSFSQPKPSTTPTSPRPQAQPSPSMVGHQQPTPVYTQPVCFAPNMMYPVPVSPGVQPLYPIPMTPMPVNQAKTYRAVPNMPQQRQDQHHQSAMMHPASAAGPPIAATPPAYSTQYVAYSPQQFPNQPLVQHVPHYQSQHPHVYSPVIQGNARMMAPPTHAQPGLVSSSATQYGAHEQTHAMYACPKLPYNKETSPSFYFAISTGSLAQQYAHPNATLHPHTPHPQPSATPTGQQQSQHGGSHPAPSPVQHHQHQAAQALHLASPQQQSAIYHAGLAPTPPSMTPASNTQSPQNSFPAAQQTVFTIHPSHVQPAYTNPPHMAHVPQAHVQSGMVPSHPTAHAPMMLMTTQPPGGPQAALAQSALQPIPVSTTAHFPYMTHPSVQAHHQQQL
row,SMILES,Potency
1,O=C1NC(=O)C(=CNc2cc(F)cc(F)c2)C(=O)N1,inactive
2,COCCCn1c(N)c(C(=O)NCCC(C)C)c2nc3ccccc3nc21,inactive
3,O=C(Cn1c(NCCCl)nc2ccccc21)c1ccc(Br)cc1,inactive
4,Cc1cc(/C=C2\C(=O)NC(=O)N(Cc3ccccc3Cl)C2=O)c(C)n1-c1ccc(C(=O)O)cc1,inactive
5,O=C(c1cccn2c(=O)c3cc(Br)ccc3nc12)N1CCC2(CC1)OCCO2,inactive
6,CCOc1ccc2nc(NN=C3C(=O)NC(=S)NC3=O)sc2c1,15 µM (active)
7,CC/C(=C(\c1ccc(O)cc1)c1ccc(OCCN(C)C)cc1)c1ccccc1,39.8 µM (active)
8,O=C(c1ccc(C(F)(F)F)cc1)C1CCCN(Cc2ccncc2)C1 (stereo not given),inactive
9,COc1ccc(C(c2nnnn2-c2ccc(OC)cc2)N2CCC3(CC2)C(=O)NCN3c2ccccc2)cc1 (stereo not given),35.5 µM (active)
10,CCC(=O)N1N=C2C3CCN(CC3)C2C1c1ccc(C)cc1 (stereo not given),inactive
11,Nc1c(C(=O)NCc2ccco2)c2nc3ccccc3nc2n1Cc1ccccc1,inactive
12,CCOC(=O)c1c(NS(=O)(=O)c2ccccc2)n(CCCOC)c2nc3ccccc3nc12,inactive
13,CCOC(=O)[C@]12Cc3ccccc3[C@H]1N(C(C)C)C(=O)c1ccccc12,22.4 µM (active)
14,Clc1ccc(COC(Cn2ccnc2)c2ccc(Cl)cc2Cl)cc1 (stereo not given),39.8 µM (active)
15,O=C1NC(=O)N(CCc2ccc(F)cc2)C(=O)/C1=C/NNC(=O)c1ccncc1,inactive
16,O=C1NCN(c2ccccc2)C12CCN(C(c1cccc3ccccc13)c1nnnn1Cc1ccccc1)CC2 (stereo not given),39.8 µM (active)
17,COc1ccc(Nc2nc(N)nc(CSc3nc4ccccc4s3)n2)cc1,39.8 µM (active)
18,Cn1c(=O)oc2cc(NC(=O)CCl)ccc21,31.6 µM (active)
19,CC(=O)C12CC(C)=C(C)CC1CC1C3CCC4=CC(=O)CCC4(C)C3CCC12C (stereo not given),inactive
20,Cc1cc([N+](=O)[O-])c2ccccc2[n+]1[O-],31.6 µM (active)

row,SMILES,Potency
1,C=CCc1ccccc1OCCn1c(C2CC(=O)N(Cc3ccc(F)cc3)C2)nc2ccccc21 (stereo not given),39.8 µM (active)
2,Cc1cccc(C)c1-n1nnnc1C(C1CC1)N1CCC2(CC1)C(=O)NCN2c1ccccc1 (stereo not given),39.8 µM (active)
3,O=C(c1cccn2c(=O)c3cc(Cl)ccc3nc12)N1CCC2(CC1)OCCO2,inactive
4,COc1ccc(OC)c(CN2CCN(C(=O)Cc3ccccc3)CC2)c1,inactive
5,CCN(CC)c1ccc(N/C=C2\C(=O)NC(=O)N(Cc3ccco3)C2=O)cc1,inactive
6,Cc1cccc(C)c1-n1nnnc1C(c1cccs1)N1CCC(n2c(O)nc3ccccc32)CC1 (stereo not given),20 µM (active)
7,Cc1ccccc1NC(=NCCCN1CC1)Nc1ccccc1C,9.47 µM (active)
8,Cc1cc(C)cc(N2C(=O)NC(=O)/C(=C\c3cc(C)n(C)c3C)C2=O)c1,inactive
9,O=C(Nc1cccc(C(F)(F)F)c1)C1CCCN1S(=O)(=O)c1cccc2nsnc12 (stereo not given),22.4 µM (active)
10,CN(Cc1ccc(OC(F)F)cc1)Cc1nc(O)c2cc(Br)cc(Br)c2n1,inactive
11,CCn1c(=O)oc2cc(NC(=O)CCl)ccc21,37.7 µM (active)
12,Cc1ccc(C[n+]2c(-c3ccc(C)cc3)cc(-c3ccc(C)cc3)cc2-c2ccc(C)cc2)cc1,12.6 µM (active)
13,O=[N+]([O-])c1ccc(N(CCO)CCO)c2c1no[n+]2[O-],17.8 µM (active)
14,CCn1cc(C(=O)NCCc2ccc(OC)c(OC)c2)c(=O)c2cc(S(=O)(=O)N(C)C3CCCCC3)ccc21,25.1 µM (active)
15,Cc1ccnc(NS(=O)(=O)c2ccc(NC=C3C(=O)N(C)C(=O)N(C)C3=O)cc2)n1,inactive
16,O=c1c2ccccc2nc(/C=C/c2ccc(O)cc2)n1-c1ccc(O)cc1,inactive
17,COc1ccc(Nc2cc(C)c3cc(NC(=O)c4ccccc4Cl)ccc3n2)cc1,inactive
18,O=c1c2ccccc2nc(/C=C/c2ccc(O)c(O)c2)n1-c1ccccc1,inactive
19,COc1ccc(CC(N)c2csc(NC(=O)Nc3ccccc3Oc3ccccc3)n2)cc1 (stereo not given),39.8 µM (active)
20,Cc1cccc(-c2noc(-c3ccc4c(c3)OCO4)n2)c1,inactive

row,SMILES,Potency
1,Cc1nc2cc(OC(=O)N(C)Cc3cccc(-c4ccncc4)c3)ccc2s1,39.8 µM (active)
2,Cc1ccc(N2C(=O)/C(=C/NCc3ccccn3)C(=O)NC2=S)cc1,inactive
3,CCc1nc2ccc(N3CCN(C)CC3)cc2nc1CC,inactive
4,COc1ccc(C2CC(c3cccs3)=NN2c2nc(C)c(C(C)=O)s2)cc1OC (stereo not given),inactive
5,CN(C)C(=O)Oc1ccc2nnc3ccnn3c2c1,inactive
6,COc1ccc2c3c([nH]c2c1)C(C)=NCC3,inactive
7,O=C(NCC1=C(c2ccc3ccccc3c2)C[C@@H]2CC[C@H]1N2Cc1ccco1)c1ccc([N+](=O)[O-])cc1,31.6 µM (active)
8,CC[C@@]1(O)C(=O)OCc2c1cc1n(c2=O)Cc2cc3ccccc3nc2-1,0.01 µM (active)
9,CCc1ccc2c(c1)Sc1ccccc1CC2N1CCN(C)CC1 (stereo not given),inactive
10,CC(=O)O[C@H]1CCC2C3CCC4=CC(=O)CCC4=C3C=C[C@@]21C (stereo not given in full),inactive
11,O=c1ccc2cc(O[C@@H]3O[C@@H](CO)[C@H](O)[C@@H](O)[C@@H]3O)c(O)cc2o1,inactive
12,ClCCN(CCCl)c1ccc(C=Cc2ccncn2)cc1,inactive
13,CCOC(=O)[C@]12Cc3c(cc(OC)c(OC)c3OC)[C@H]1N(C)C(=O)c1cc(OC)ccc12,11.2 µM (active)
14,Cc1oc(-c2ccccc2Cl)nc1CN1C(=O)CN=C(c2ccccc2)c2cc(Cl)ccc21,44.7 µM (active)
15,COCCNC(=O)c1c(N)n(CCC(C)C)c2nc3ccccc3nc12,inactive
16,COc1ccc(C(=O)C2CCCN(Cc3ccc(C)s3)C2)cc1OC (stereo not given),inactive
17,CN1C(=O)C(=CNCCN2CCOCC2)C(=O)N(C)C1=S,inactive
18,COc1cc(/C=C/c2nc3ccccc3c(=O)n2-c2ccccc2O)ccc1O,inactive
19,C=CCn1c(=O)/c(=C\c2ccccn2)s/c1=C(/C#N)C(=O)NCC1CCCO1 (stereo not given),inactive
20,COP(=O)(OC)c1nc(-c2cccc3ccccc23)oc1N1CCCCC1,inactive
